# In PubChem BioAssay AID1259245 (Vanderbilt High Throughput Screening Facility, 2017):
# Out of some 40,000 compounds screened, about 1,400 (3.5%) were called active.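 Rule for the calls: active = any of four per-well response measures lying three or more SD from its plate-wide compound average, in either direction; inactive = the rest, inconclusive results apart.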 The entries come from a sample that favours actives as a whole.
# Target: Voltage-dependent calcium channel gamma-2 subunit (Mus musculus) + Glutamate receptor 2 (Rattus norvegicus) (UniProt O88602+P19491)
# Sequence (O88602 whole entry, looked up): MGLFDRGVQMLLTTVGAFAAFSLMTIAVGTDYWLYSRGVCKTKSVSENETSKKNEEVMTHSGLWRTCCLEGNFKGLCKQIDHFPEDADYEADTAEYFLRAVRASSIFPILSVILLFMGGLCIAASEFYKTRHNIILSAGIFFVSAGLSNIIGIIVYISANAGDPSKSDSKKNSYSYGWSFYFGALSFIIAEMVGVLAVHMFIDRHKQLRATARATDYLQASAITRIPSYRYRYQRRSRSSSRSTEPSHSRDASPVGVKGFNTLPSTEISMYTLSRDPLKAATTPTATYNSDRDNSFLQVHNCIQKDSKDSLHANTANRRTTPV
# Sequence (P19491 whole entry, looked up): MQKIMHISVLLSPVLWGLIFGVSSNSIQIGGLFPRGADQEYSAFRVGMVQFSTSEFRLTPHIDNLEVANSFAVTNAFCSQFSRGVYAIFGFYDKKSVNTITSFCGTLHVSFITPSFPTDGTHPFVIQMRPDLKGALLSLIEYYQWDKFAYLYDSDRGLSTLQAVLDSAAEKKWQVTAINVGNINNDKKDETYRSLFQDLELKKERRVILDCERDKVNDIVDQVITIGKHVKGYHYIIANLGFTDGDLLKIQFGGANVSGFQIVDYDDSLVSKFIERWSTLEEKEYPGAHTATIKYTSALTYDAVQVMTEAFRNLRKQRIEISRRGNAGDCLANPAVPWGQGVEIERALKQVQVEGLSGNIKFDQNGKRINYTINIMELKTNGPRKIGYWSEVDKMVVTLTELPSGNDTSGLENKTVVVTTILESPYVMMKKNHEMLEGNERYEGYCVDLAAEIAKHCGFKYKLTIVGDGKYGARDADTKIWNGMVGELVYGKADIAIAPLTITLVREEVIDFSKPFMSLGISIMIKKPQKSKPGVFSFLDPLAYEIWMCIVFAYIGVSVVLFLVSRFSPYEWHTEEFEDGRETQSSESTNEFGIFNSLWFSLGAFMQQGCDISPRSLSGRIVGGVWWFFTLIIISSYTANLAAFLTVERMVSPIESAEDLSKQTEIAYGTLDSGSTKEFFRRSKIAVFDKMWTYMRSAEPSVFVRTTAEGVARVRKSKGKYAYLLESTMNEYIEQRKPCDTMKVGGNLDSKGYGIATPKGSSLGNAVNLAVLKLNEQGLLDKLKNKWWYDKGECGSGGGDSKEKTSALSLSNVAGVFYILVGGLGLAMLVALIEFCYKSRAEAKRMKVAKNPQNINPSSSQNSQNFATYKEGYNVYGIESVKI
# Assay: modulators of GluA2-stargazin AMPA receptor complexes, primary screen, cell-based, membrane potential dye (AID 1259245)
# Details: HEK293 GluA2+stargazin, membrane potential dye (FDSS), glutamate EC50, at 30 µM, hits were called plate by plate, in both directions; compound max-min signal: compound-alone response (agonism); glutamate slope, % of max: measured here: glutamate response slope, % max
Compound,compound max-min signal,"glutamate response, % of max","glutamate slope, % of max [%]"
CC1CCN(C(=O)C(=O)Nc2c3c(nn2-c2ccc(F)cc2)CSC3)CC1,0.0271,24.1% (inactive),44.2
COc1ccc(OC)c2sc(N(Cc3ccccn3)C(=O)Cc3ccc(S(C)(=O)=O)cc3)nc12,0.0642,28.9% (inactive),45.5
Cc1ccc(-n2ncc3c(=O)n(CC(=O)N4CCOCC4)cnc32)cc1C,0.0678,29.7% (inactive),52.9
CCCN(CCC)S(=O)(=O)c1cc([N+](=O)[O-])ccc1C,0.0514,71% (active),88.7
COc1ccc2nc(N(CCN3CCOCC3)C(=O)c3cc4cc([N+](=O)[O-])ccc4s3)sc2c1,0.0573,31% (inactive),45.5
CC(=O)c1sc(NC(=O)C2CCCN(S(C)(=O)=O)C2)nc1-c1ccccc1 (configuration not stated),0.126,21.7% (inactive),40.2
COc1ccc(CN(CC(=O)N(C)c2ccccc2)S(=O)(=O)c2cccnc2)cc1,0.128,30.9% (inactive),52.8
COc1ccc(C)cc1S(=O)(=O)Nc1cc(Cl)ccc1O,0.201,17.5% (active),33.4
COCC(C)(O)CNC(=O)Cc1cccc(C)c1 (configuration not stated),0.0936,4.21% (active),14.9
CCOc1ccc(Nc2cc(C)nc3c4c(C)cc(C)nc4nn23)cc1,0.205,36.4% (inactive),58.7
CCOc1ccc(CC(=O)Nc2nn(C)c3c2C(C)CC(=O)N3)cc1 (configuration not stated),0.129,42.6% (inactive),64.1
Cc1ccc(-c2nc3c(C)cc(C)cc3c(=O)o2)cc1,0.127,23.3% (inactive),45.9
CC(C)c1cc(NCCN2CCOCC2)n2ncc(-c3ccccc3)c2n1,0.126,34% (inactive),54.5
COCC(C)(O)CNC(=O)c1cc(C)oc1C (configuration not stated),0.0874,39.3% (inactive),66.3
CN(C)C(=O)N1CCN(S(=O)(=O)c2ccc(F)cc2)CC1,0.11,30.6% (inactive),58.2
COCc1cnc2c(c1SCc1ccc(Br)cc1)c(=O)n(C)c(=O)n2C,0.0342,27% (inactive),47.1
COc1ccc(S(=O)(=O)NCC(c2cccn2C)N2CCOCC2)cc1OC (configuration not stated),0.0786,34.5% (inactive),60.4
Cc1cc(C)c2c(n1)nn1c(-n3ccnc3)cc(C)nc21,0.202,43.8% (inactive),65.7
O=C(COc1ccc(Cl)cc1)NCCOc1ccc2nnc(-c3cccc(F)c3)n2n1,0.0351,38.7% (inactive),69.7
